According to PubChem BioAssay (NCATS):
Inconclusive results are not listed. The source made the active and inactive calls. Calls come from the whole dose curve; as a rule, active = well fitted inhibition curve with a large enough effect; inconclusive = small, poorly fitted or top-dose-only effect; inactive = no such curve, though single readings can be large or run the other way.

assay: qHTS Screen of the MIPE 4.0 Collection Against Ewings Sarcoma (TC71) (AID 1259253); details: TC71 Ewing sarcoma viability, CellTiter-Glo, 48 h; series mostly up to 45.8 µM; note: nearly all actives have a fitted effect of over 40% in size
In short: (§1)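 Here, cells in 5% FBS RPMI were exposed for two days (48 h) to compound dilutions added four hours after plating. ATP-based CellTiter-Glo luminescence measured viability, normalized to vehicle and no-cell blanks.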
Potency is the fitted concentration of half-maximal effect.

| Compound | Potency |
| --- | --- |
| CN(C)Cc1c(C(=O)NCCOc2ccc(C(=O)NO)cc2)oc2ccccc12 | 935 nM (active) |
| CCN(CC)CCNC(=O)c1ccc2nc(-c3ccccc3)c(-c3ccc(CN4CCC(n5c(=O)[nH]c6ccccc65)CC4)cc3)nc2c1 | 23500 nM (active) |
| COc1ccc2c(OCc3nnc4ccc(-c5ccccc5)nn34)ccnc2c1 | inactive |
| Nc1ncnc2c1c(-c1cnc3[nH]ccc3c1)nn2C1CCCC1 | 662 nM (active) |
| CC(C)c1cc(-c2n[nH]c(=O)n2-c2ccc3c(ccn3C)c2)c(O)cc1O | 66.2 nM (active) |
| COc1cc2c(cc1-c1c(C)noc1C)ncc1[nH]c(=O)n([C@H](C)c3ccccn3)c12 | 4690 nM (active) |
| COc1cc(Nc2ncc(F)c(Nc3ccc4c(n3)N(COP(=O)(O)O)C(=O)C(C)(C)O4)n2)cc(OC)c1OC | 16600 nM (active) |
| CC[C@@]1(O)C(=O)OCc2c1cc1n(c2=O)Cc2cc3cc(O)ccc3nc2-1 | 11.8 nM (active) |
| Cc1ccc2nc(NC(=O)CSc3nc4c(c(=O)n3-c3ccccc3)SCC4)sc2c1 | 20900 nM (active) |
| CN1CCN(Cc2ccc(NC(=O)Nc3ccc(Oc4cc(NC(=O)C5CC5)ncn4)cc3)cc2C(F)(F)F)CC1 | 132 nM (active) |
| COc1ccc(C(=O)CC2(O)C(=O)Nc3c(Cl)ccc(Cl)c32)cc1 (stereo unspecified) | 3320 nM (active) |
| CN1CC[C@@H](c2c(O)cc(O)c3c(=O)cc(-c4ccccc4Cl)oc23)[C@@H](O)C1 | 74.3 nM (active) |
| CC1(C)CC(=O)c2c(C(F)(F)F)nn(-c3ccc(C(N)=O)c(NC4CCC(OC(=O)CN)CC4)c3)c2C1 (stereo unspecified) | 166 nM (active) |
| COC(=O)[C@]12CCC(C)(C)C[C@@H]1[C@@H]1C(=O)C=C3[C@@]4(C)C=C(C#N)C(=O)C(C)(C)[C@@H]4CC[C@@]3(C)[C@]1(C)CC2 | 264 nM (active) |
| O=C(CCCCCCC(=O)Nc1ccc([C@H]2O[C@@H](CSc3nc(-c4ccccc4)c(-c4ccccc4)o3)C[C@@H](c3ccc(CO)cc3)O2)cc1)NO | 13200 nM (active) |
| COc1cccc(-c2ccc(NC(=O)C3=C(C(=O)O)CCC3)c(F)c2)c1 | 11800 nM (active) |
| CC(C)(O)CCc1ccc(OCc2cc(-c3cccc(OC(F)F)c3)c3ncccc3c2)cc1 | inactive |
| CCc1cc2c(cc1N1CCC(N3CCOCC3)CC1)C(C)(C)c1[nH]c3cc(C#N)ccc3c1C2=O | inactive |
| OCc1ccc(-c2ccc(-c3ccc(CO)s3)o2)s1 | 26400 nM (active) |
| Cc1coc2c1C(=O)C(=O)c1c-2ccc2c1CCCC2(C)C | inactive |
| COc1ccc(-n2nc(C(N)=O)c3c2C(=O)N(c2ccc(N4CCCCC4=O)cc2)CC3)cc1 | inactive |

assay: qHTS Screen of the MIPE 4.0 Collection Against Ewings Sarcoma (EW8) (AID 1259255); details: EW8 Ewing sarcoma viability, CellTiter-Glo, 48 h; series mostly up to 45.8 µM; note: nearly all actives have a fitted effect of over 35% in size
In short: as §1

| Compound | Potency |
| --- | --- |
| COc1cc2c(NC3CCN(C(C)C)CC3)nc(C3CCCCC3)nc2cc1OCCCN1CCCC1 | 5900 nM (active) |
| Cc1cc(N2CCOCC2)cc2[nH]c(-c3c(NC[C@@H](O)c4cccc(Cl)c4)cc[nH]c3=O)nc12 | 20900 nM (active) |
| CNC(=O)c1ccc(-c2cnc3ncc(Cc4ccc5ncccc5c4)n3n2)cc1F | inactive |
| C=CC(=O)Nc1cccc(Oc2nc(Nc3ccc(N4CCN(C)CC4)cc3)ncc2Cl)c1 | 2640 nM (active) |
| O=C(Cc1ccc(-c2ccc(OCCN3CCOCC3)cc2)cn1)NCc1ccccc1 | 23.5 nM (active) |
| Clc1cccc(-n2nnnc2NCc2ccccc2Oc2ccccn2)c1Cl | inactive |
| COc1cccc2c(NCc3ccccc3)nc(-n3c(N)nc4ccccc43)nc12 | 8330 nM (active) |
| Nc1ncnc2c1c(-c1cccc(OCc3ccccc3)c1)cn2C1CC(CN2CCCC2)C1 (stereo unspecified) | 16600 nM (active) |
| Cc1c(CN2CCN(S(C)(=O)=O)CC2)sc2c(N3CCOCC3)nc(-c3cnc(N)nc3)nc12 | 66.2 nM (active) |
| O=C1CCC[C@@H]2[C@H]3CCC[N+]4([O-])CCC[C@@H](CN12)[C@@H]34 (stereo partly specified) | inactive |
| NC(=O)c1cccc2cn(-c3ccc([C@@H]4CCCNC4)cc3)nc12 | 7430 nM (active) |
| COc1cccc(Nc2c(C(N)=O)cnc3c(C)cc(S(=O)(=O)c4cccc(C(=O)N(C)C)c4)cc23)c1 | inactive |
| O=c1c2ccccc2nc2n1CCc1c-2[nH]c2ccccc12 | inactive |
| COC(=O)C1=C(C)NC(C)=C(C(=O)OCCN2CCN(C(c3ccccc3)c3ccccc3)CC2)C1c1cccc([N+](=O)[O-])c1 (stereo unspecified) | inactive |
| CN(C)Cc1c(C(=O)NCCOc2ccc(C(=O)NO)cc2)oc2ccccc12 | 1050 nM (active) |
| CCN(CC)CCNC(=O)c1ccc2nc(-c3ccccc3)c(-c3ccc(CN4CCC(n5c(=O)[nH]c6ccccc65)CC4)cc3)nc2c1 | 16600 nM (active) |
| COc1ccc2c(OCc3nnc4ccc(-c5ccccc5)nn34)ccnc2c1 | inactive |
| Nc1ncnc2c1c(-c1cnc3[nH]ccc3c1)nn2C1CCCC1 | 2090 nM (active) |

| Compound | Potency |
| --- | --- |
| CC(C)c1cc(-c2n[nH]c(=O)n2-c2ccc3c(ccn3C)c2)c(O)cc1O | 66.2 nM (active) |
| COc1cc2c(cc1-c1c(C)noc1C)ncc1[nH]c(=O)n([C@H](C)c3ccccn3)c12 | 18700 nM (active) |
| COc1cc(Nc2ncc(F)c(Nc3ccc4c(n3)N(COP(=O)(O)O)C(=O)C(C)(C)O4)n2)cc(OC)c1OC | 7430 nM (active) |
| CC[C@@]1(O)C(=O)OCc2c1cc1n(c2=O)Cc2cc3cc(O)ccc3nc2-1 | 13.2 nM (active) |
| Cc1ccc2nc(NC(=O)CSc3nc4c(c(=O)n3-c3ccccc3)SCC4)sc2c1 | 16600 nM (active) |
| CN1CCN(Cc2ccc(NC(=O)Nc3ccc(Oc4cc(NC(=O)C5CC5)ncn4)cc3)cc2C(F)(F)F)CC1 | 372 nM (active) |
| COc1ccc(C(=O)CC2(O)C(=O)Nc3c(Cl)ccc(Cl)c32)cc1 (stereo unspecified) | 1480 nM (active) |
| CN1CC[C@@H](c2c(O)cc(O)c3c(=O)cc(-c4ccccc4Cl)oc23)[C@@H](O)C1 | 118 nM (active) |
| CC1(C)CC(=O)c2c(C(F)(F)F)nn(-c3ccc(C(N)=O)c(NC4CCC(OC(=O)CN)CC4)c3)c2C1 (stereo unspecified) | 209 nM (active) |
| COC(=O)[C@]12CCC(C)(C)C[C@@H]1[C@@H]1C(=O)C=C3[C@@]4(C)C=C(C#N)C(=O)C(C)(C)[C@@H]4CC[C@@]3(C)[C@]1(C)CC2 | 296 nM (active) |
| O=C(CCCCCCC(=O)Nc1ccc([C@H]2O[C@@H](CSc3nc(-c4ccccc4)c(-c4ccccc4)o3)C[C@@H](c3ccc(CO)cc3)O2)cc1)NO | 4690 nM (active) |
| COc1cccc(-c2ccc(NC(=O)C3=C(C(=O)O)CCC3)c(F)c2)c1 | 9350 nM (active) |
| CC(C)(O)CCc1ccc(OCc2cc(-c3cccc(OC(F)F)c3)c3ncccc3c2)cc1 | inactive |
| CCc1cc2c(cc1N1CCC(N3CCOCC3)CC1)C(C)(C)c1[nH]c3cc(C#N)ccc3c1C2=O | inactive |
| OCc1ccc(-c2ccc(-c3ccc(CO)s3)o2)s1 | 7.4 nM (active) |
| Cc1coc2c1C(=O)C(=O)c1c-2ccc2c1CCCC2(C)C | inactive |
| COc1ccc(-n2nc(C(N)=O)c3c2C(=O)N(c2ccc(N4CCCCC4=O)cc2)CC3)cc1 | inactive |
